{"source": "PubChem BioAssay", "note": "Values joined by “and” are separate entries in the source; they are usually repeats but may differ in a detail not shown here. Identical values can stand only once. Active and inactive are the calls of the source.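 The calls were made as follows, unless noted: active = percent response above 42, roughly 3 SD of non-fluorescent test compounds; inactive = the rest.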", "data": [{"target": "Beta-adrenergic receptor kinase 1 (Homo sapiens) (UniProt P25098)", "sequence (P25098 whole entry, looked up)": "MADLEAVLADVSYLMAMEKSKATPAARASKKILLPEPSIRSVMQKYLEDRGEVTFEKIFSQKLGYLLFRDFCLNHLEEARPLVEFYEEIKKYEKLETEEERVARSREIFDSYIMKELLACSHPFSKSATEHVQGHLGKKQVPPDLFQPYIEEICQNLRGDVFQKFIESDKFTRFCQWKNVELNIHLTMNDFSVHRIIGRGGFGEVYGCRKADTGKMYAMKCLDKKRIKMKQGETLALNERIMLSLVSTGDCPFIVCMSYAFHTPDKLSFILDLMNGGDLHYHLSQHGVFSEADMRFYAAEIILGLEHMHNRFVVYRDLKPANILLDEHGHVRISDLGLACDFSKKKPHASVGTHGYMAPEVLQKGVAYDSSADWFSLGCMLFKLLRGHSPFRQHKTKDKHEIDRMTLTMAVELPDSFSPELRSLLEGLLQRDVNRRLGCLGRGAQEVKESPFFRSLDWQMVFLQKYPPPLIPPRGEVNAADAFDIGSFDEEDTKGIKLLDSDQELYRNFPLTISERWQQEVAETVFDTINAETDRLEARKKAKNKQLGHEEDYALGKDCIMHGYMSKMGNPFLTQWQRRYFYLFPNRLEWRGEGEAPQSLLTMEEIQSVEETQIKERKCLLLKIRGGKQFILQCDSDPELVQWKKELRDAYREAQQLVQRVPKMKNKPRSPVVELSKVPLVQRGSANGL", "assay": "GRK2 binders displacing RNA aptamer, biochemical, validation, human GRK2, bead flow cytometry (AID 488806;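 active = aptamer binding inhibition above 30%, about 3 SD of noise from non-fluorescent compounds; inactive = inhibition at or below 30%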)", "conditions": "bead-bound GRK2, FAM-aptamer displacement, at 10 µM, active compounds read high", "values": [{"smiles": "CC(C)(C)c1ccc(/C=C/C(=O)N2CCCCC2)cc1", "aptamer binding inhibition": "1% (inactive)"}, {"smiles": "Cn1c(=O)[nH]c(=O)c2c1nc(NCc1ccco1)n2CCCc1ccccc1", "aptamer binding inhibition": "5% (inactive)"}, {"smiles": "CN(C)CCOC(=O)C(c1ccccc1)C1(O)CCCC1", "note": "(stereo not given)", "aptamer binding inhibition": "3% (inactive)"}, {"smiles": "COc1ccccc1C(=O)Oc1ccc2c(c1)O/C(=C\\c1ccncc1)C2=O", "aptamer binding inhibition": "-1% (inactive)"}, {"smiles": "CC(=O)CCCCn1c(=O)c2c(ncn2C)n(C)c1=O", "aptamer binding inhibition": "2% (inactive)"}, {"smiles": "CS(=O)c1ccccc1O", "note": "(stereo not given)", "aptamer binding inhibition": "0% (inactive)"}, {"smiles": "COc1cccc(OCc2nnc(-c3cccs3)o2)c1", "aptamer binding inhibition": "3% (inactive)"}, {"smiles": "CCOC(=O)C(=O)N1CCN(c2ccccc2OC)CC1", "aptamer binding inhibition": "3% (inactive)"}, {"smiles": "COc1ccc(CCN2C(=O)CSC2c2ccc(OC)c(OC)c2)cc1OC", "note": "(stereo not given)", "aptamer binding inhibition": "2% (inactive)"}, {"smiles": "CCCCCCCC(=O)OCC(O)CO", "note": "(stereo not given)", "aptamer binding inhibition": "3% (inactive)"}, {"smiles": "CN1CCN(C2=Nc3ccccc3Oc3ccc(Cl)cc32)CC1", "aptamer binding inhibition": "-9% (inactive)"}, {"smiles": "Cc1ccc(CN2CCN(CCCc3ccccc3)CC2CCO)cc1", "note": "(stereo not given)", "aptamer binding inhibition": "1% (inactive)"}]}, {"target": "Beta-2 adrenergic receptor (Homo sapiens) (UniProt P07550)", "sequence (P07550 whole entry, looked up)": "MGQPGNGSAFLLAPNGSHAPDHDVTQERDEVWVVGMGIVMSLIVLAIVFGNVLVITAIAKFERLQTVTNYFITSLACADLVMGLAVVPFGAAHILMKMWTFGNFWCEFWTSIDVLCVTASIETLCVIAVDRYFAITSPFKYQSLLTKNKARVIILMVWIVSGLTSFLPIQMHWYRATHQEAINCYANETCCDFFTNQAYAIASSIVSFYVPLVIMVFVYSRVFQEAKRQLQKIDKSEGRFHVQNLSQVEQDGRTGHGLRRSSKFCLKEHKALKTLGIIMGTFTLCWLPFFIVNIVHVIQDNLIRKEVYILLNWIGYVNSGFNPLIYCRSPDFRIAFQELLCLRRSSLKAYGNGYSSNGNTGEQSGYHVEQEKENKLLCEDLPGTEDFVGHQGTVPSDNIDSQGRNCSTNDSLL", "assay": "agonist-induced loss of surface beta2AR – cell-based, FAP fluorogen, flow cytometry, validation set, pilot screen (AID 504459);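 also: agonist-driven loss of surface beta2AR via internalization measured by FAP dye flow cytometry; reference of the scale not given here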", "conditions": "Am2.2-beta2AR cells, at 10 µM, active compounds read high", "values": [{"smiles": "O=C(Cc1ccccc1[N+](=O)[O-])NCc1ccncc1", "response": "-1.07% (inactive)"}, {"smiles": "Cn1nc(-c2ccc(Cl)cc2)nc2c(=O)n(C)c(=O)nc1-2", "response": "17.6% (inactive)"}, {"smiles": "O=C(O)CCCCCNC(=O)Nc1ccc2c(c1)OCCO2", "response": "-9.55% (inactive)"}, {"smiles": "COc1ccc(S(N)(=O)=O)cc1C(N)=O", "response": "1.47% (inactive)"}, {"smiles": "Cc1occc(=O)c1O", "response": "-9.02% (inactive)"}, {"smiles": "C[C@]12CCC3C(CC=C4C[C@@H](O)CC[C@@]43C)C1CCC2[C@]1(C)CCC(=O)O1", "note": "(stereo not given in full)", "response": "1.67% (inactive)"}, {"smiles": "CC(=O)N(CCC1(c2ccc(C)cc2)CCOC(C(C)C)C1)Cc1ccco1", "note": "(stereo not given)", "response": "-3.21% (inactive)"}, {"smiles": "O=C(CCc1ccccc1)Nc1ccccc1C(F)(F)F", "response": "-5.39% (inactive)"}, {"smiles": "CN(C)C(=O)Oc1cccc([N+](C)(C)C)c1", "response": "-26.2% (inactive) and -0.74% (inactive)"}, {"smiles": "CCOc1ccc(C(NC(C)=O)c2ccc(OC)c(OC)c2)cc1", "note": "(stereo not given)", "response": "-0.66% (inactive)"}, {"smiles": "COc1ccccc1N=CC1=C(O)CC(c2ccccc2)CC1=O", "note": "(stereo not given)", "response": "1.28% (inactive)"}, {"smiles": "O=C1CC(c2ccc(O)cc2)Oc2cc(O)cc(O)c21", "note": "(stereo not given)", "response": "-11.3% (inactive)"}, {"smiles": "O=C(NCCO)c1ccc(Cl)c(Cl)c1", "response": "-1.25% (inactive)"}, {"smiles": "N/C(Cc1ccc(Cl)cc1Cl)=N\\OC(=O)c1ccc(Br)o1", "response": "6.81% (inactive)"}, {"smiles": "CC1=NN(C(=O)c2ccc(Br)cc2)C(O)(c2ccccc2)C1", "note": "(stereo not given)", "response": "5.99% (inactive)"}, {"smiles": "Clc1cc(-c2ccc(/C=N/n3cnnc3)o2)ccc1Br", "response": "-6.37% (inactive)"}, {"smiles": "O=c1oc2c(CN3CCCCC3)c(O)ccc2c2c1CCCCC2", "response": "-8.88% (inactive)"}, {"smiles": "Cc1ccc(-c2nnc(-c3ccc4c(c3)OCO4)o2)cc1", "response": "-16.4% (inactive)"}, {"smiles": "CC1(C)CC(=O)c2cn3c(nc2C1)nc1ccccc13", "response": "-25.5% (inactive)"}, {"smiles": "COc1ccc(C(=O)N2c3cc4c(cc3C(C)=CC2(C)C)OCO4)cc1", "response": "4.24% (inactive)"}, {"smiles": "CCc1oc2ccccc2c1C(=O)c1cc(Br)c(O)c(Br)c1", "response": "2.6% (inactive)"}, {"smiles": "Cc1oc2cc(O)cc(O)c2c(=O)c1-c1ccc2c(c1)OCCCO2", "response": "5% (inactive)"}, {"smiles": "CCCC(=O)Nc1ncnc2c1ncn2[C@@H]1O[C@@H]2COP(=O)(O)O[C@H]2[C@H]1OC(=O)CCC", "response": "-6.04% (inactive)"}, {"smiles": "O=C(Cc1ccccc1)NCC(=O)OCC(=O)c1ccccc1Cl", "response": "-1.13% (inactive)"}, {"smiles": "CC/C(=C(\\c1ccc(O)cc1)c1ccc(OCCN(C)C)cc1)c1ccccc1", "response": "38.5% (inactive)"}, {"smiles": "CC(C)(C)C(=O)Nc1cccc(OC(F)(F)C(F)Cl)c1", "note": "(stereo not given)", "response": "-32.2% (inactive)"}, {"smiles": "Cc1ccc(/C(=C\\CN2CCCC2)c2ccccn2)cc1", "response": "7.2% (inactive)"}, {"smiles": "CC(C)(C)c1ccc(/C=C/C(=O)N2CCCCC2)cc1", "response": "46.6% (active)"}, {"smiles": "Cn1c(=O)[nH]c(=O)c2c1nc(NCc1ccco1)n2CCCc1ccccc1", "response": "-5.62% (inactive)"}, {"smiles": "CN(C)CCOC(=O)C(c1ccccc1)C1(O)CCCC1", "note": "(stereo not given)", "response": "2.3% (inactive)"}, {"smiles": "COc1ccccc1C(=O)Oc1ccc2c(c1)O/C(=C\\c1ccncc1)C2=O", "response": "-22.5% (inactive)"}, {"smiles": "CC(=O)CCCCn1c(=O)c2c(ncn2C)n(C)c1=O", "response": "-1.49% (inactive)"}, {"smiles": "CS(=O)c1ccccc1O", "note": "(stereo not given)", "response": "33.6% (inactive)"}, {"smiles": "COc1cccc(OCc2nnc(-c3cccs3)o2)c1", "response": "55.8% (active)"}, {"smiles": "CCOC(=O)C(=O)N1CCN(c2ccccc2OC)CC1", "response": "3.6% (inactive)"}, {"smiles": "COc1ccc(CCN2C(=O)CSC2c2ccc(OC)c(OC)c2)cc1OC", "note": "(stereo not given)", "response": "-12.9% (inactive)"}, {"smiles": "CCCCCCCC(=O)OCC(O)CO", "note": "(stereo not given)", "response": "-8.74% (inactive)"}, {"smiles": "CN1CCN(C2=Nc3ccccc3Oc3ccc(Cl)cc32)CC1", "response": "-6.79% (inactive)"}, {"smiles": "Cc1ccc(CN2CCN(CCCc3ccccc3)CC2CCO)cc1", "note": "(stereo not given)", "response": "9.66% (inactive)"}]}, {"target": "AP-2 complex subunit beta (Homo sapiens) (UniProt P63010)", "sequence (P63010 whole entry, looked up, one chain of several)": "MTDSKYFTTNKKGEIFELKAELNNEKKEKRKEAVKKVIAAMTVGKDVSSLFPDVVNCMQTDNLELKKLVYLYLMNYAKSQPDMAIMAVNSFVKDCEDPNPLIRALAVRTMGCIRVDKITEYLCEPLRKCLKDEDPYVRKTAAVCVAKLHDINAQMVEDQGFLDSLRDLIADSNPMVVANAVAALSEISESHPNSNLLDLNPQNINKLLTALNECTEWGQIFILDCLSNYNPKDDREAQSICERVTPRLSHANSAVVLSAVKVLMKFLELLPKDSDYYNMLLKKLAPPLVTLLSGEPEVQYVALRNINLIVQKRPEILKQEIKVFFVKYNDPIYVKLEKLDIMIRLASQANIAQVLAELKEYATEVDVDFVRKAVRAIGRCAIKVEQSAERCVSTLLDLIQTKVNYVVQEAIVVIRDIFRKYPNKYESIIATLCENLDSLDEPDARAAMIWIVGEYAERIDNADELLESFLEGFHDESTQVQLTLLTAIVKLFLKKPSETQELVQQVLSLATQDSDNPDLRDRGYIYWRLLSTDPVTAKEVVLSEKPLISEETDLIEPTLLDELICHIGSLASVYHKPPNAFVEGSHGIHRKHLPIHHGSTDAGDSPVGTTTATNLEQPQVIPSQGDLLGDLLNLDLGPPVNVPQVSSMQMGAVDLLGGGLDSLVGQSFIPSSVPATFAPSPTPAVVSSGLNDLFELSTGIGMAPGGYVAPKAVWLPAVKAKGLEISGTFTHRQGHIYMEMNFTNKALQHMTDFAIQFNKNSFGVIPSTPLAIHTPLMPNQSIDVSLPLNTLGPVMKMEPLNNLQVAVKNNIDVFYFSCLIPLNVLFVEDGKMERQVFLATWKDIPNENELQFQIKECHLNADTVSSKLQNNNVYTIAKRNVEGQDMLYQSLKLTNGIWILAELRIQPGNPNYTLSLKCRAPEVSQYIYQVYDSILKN", "assay": "beta-arrestin/AP2 interaction blockers – biochemical, validation set, GST-AP2 beads, flow cytometry, pilot screen (AID 504541;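 active = inhibition above 54%, about 3 SD of non-fluorescent compounds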;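 also: AP2 carries R879A mutation and is captured from E. coli lysate; 0% = DMSO wells and 100% = excess unlabeled arrestin peptide control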)", "conditions": "FITC arrestin peptide, at 10 µM, active compounds read high, AP2 beta2 appendage fragment, R879A mutant", "values": [{"smiles": "O=C(Cc1ccccc1[N+](=O)[O-])NCc1ccncc1", "inhibition": "-3.75% (inactive)"}, {"smiles": "Cn1nc(-c2ccc(Cl)cc2)nc2c(=O)n(C)c(=O)nc1-2", "inhibition": "-4.09% (inactive)"}, {"smiles": "O=C(O)CCCCCNC(=O)Nc1ccc2c(c1)OCCO2", "inhibition": "-7.04% (inactive)"}, {"smiles": "COc1ccc(S(N)(=O)=O)cc1C(N)=O", "inhibition": "13.4% (inactive)"}, {"smiles": "Cc1occc(=O)c1O", "inhibition": "-5.01% (inactive)"}, {"smiles": "C[C@]12CCC3C(CC=C4C[C@@H](O)CC[C@@]43C)C1CCC2[C@]1(C)CCC(=O)O1", "note": "(stereo not given in full)", "inhibition": "-4.51% (inactive)"}, {"smiles": "CC(=O)N(CCC1(c2ccc(C)cc2)CCOC(C(C)C)C1)Cc1ccco1", "note": "(stereo not given)", "inhibition": "3.24% (inactive)"}, {"smiles": "O=C(CCc1ccccc1)Nc1ccccc1C(F)(F)F", "inhibition": "-5.17% (inactive)"}, {"smiles": "CN(C)C(=O)Oc1cccc([N+](C)(C)C)c1", "inhibition": "-12.1% (inactive) and 15% (inactive)"}, {"smiles": "CCOc1ccc(C(NC(C)=O)c2ccc(OC)c(OC)c2)cc1", "note": "(stereo not given)", "inhibition": "-21.1% (inactive)"}, {"smiles": "COc1ccccc1N=CC1=C(O)CC(c2ccccc2)CC1=O", "note": "(stereo not given)", "inhibition": "-4.2% (inactive)"}, {"smiles": "O=C1CC(c2ccc(O)cc2)Oc2cc(O)cc(O)c21", "note": "(stereo not given)", "inhibition": "-6.71% (inactive)"}, {"smiles": "O=C(NCCO)c1ccc(Cl)c(Cl)c1", "inhibition": "-1.25% (inactive)"}, {"smiles": "N/C(Cc1ccc(Cl)cc1Cl)=N\\OC(=O)c1ccc(Br)o1", "inhibition": "-11% (inactive)"}, {"smiles": "CC1=NN(C(=O)c2ccc(Br)cc2)C(O)(c2ccccc2)C1", "note": "(stereo not given)", "inhibition": "-5.19% (inactive)"}, {"smiles": "Clc1cc(-c2ccc(/C=N/n3cnnc3)o2)ccc1Br", "inhibition": "0.75% (inactive)"}, {"smiles": "O=c1oc2c(CN3CCCCC3)c(O)ccc2c2c1CCCCC2", "inhibition": "-7.24% (inactive)"}, {"smiles": "Cc1ccc(-c2nnc(-c3ccc4c(c3)OCO4)o2)cc1", "inhibition": "6.09% (inactive)"}, {"smiles": "CC1(C)CC(=O)c2cn3c(nc2C1)nc1ccccc13", "inhibition": "17% (inactive)"}, {"smiles": "COc1ccc(C(=O)N2c3cc4c(cc3C(C)=CC2(C)C)OCO4)cc1", "inhibition": "-10.4% (inactive)"}, {"smiles": "CCc1oc2ccccc2c1C(=O)c1cc(Br)c(O)c(Br)c1", "inhibition": "-0.81% (inactive)"}, {"smiles": "Cc1oc2cc(O)cc(O)c2c(=O)c1-c1ccc2c(c1)OCCCO2", "inhibition": "21% (inactive)"}, {"smiles": "CCCC(=O)Nc1ncnc2c1ncn2[C@@H]1O[C@@H]2COP(=O)(O)O[C@H]2[C@H]1OC(=O)CCC", "inhibition": "-3.95% (inactive)"}, {"smiles": "O=C(Cc1ccccc1)NCC(=O)OCC(=O)c1ccccc1Cl", "inhibition": "-4.1% (inactive)"}, {"smiles": "CC/C(=C(\\c1ccc(O)cc1)c1ccc(OCCN(C)C)cc1)c1ccccc1", "inhibition": "42.2% (inactive)"}, {"smiles": "CC(C)(C)C(=O)Nc1cccc(OC(F)(F)C(F)Cl)c1", "note": "(stereo not given)", "inhibition": "8.53% (inactive)"}, {"smiles": "Cc1ccc(/C(=C\\CN2CCCC2)c2ccccn2)cc1", "inhibition": "-9.23% (inactive)"}, {"smiles": "CC(C)(C)c1ccc(/C=C/C(=O)N2CCCCC2)cc1", "inhibition": "3.48% (inactive)"}, {"smiles": "Cn1c(=O)[nH]c(=O)c2c1nc(NCc1ccco1)n2CCCc1ccccc1", "inhibition": "9.94% (inactive)"}, {"smiles": "CN(C)CCOC(=O)C(c1ccccc1)C1(O)CCCC1", "note": "(stereo not given)", "inhibition": "1.31% (inactive)"}, {"smiles": "COc1ccccc1C(=O)Oc1ccc2c(c1)O/C(=C\\c1ccncc1)C2=O", "inhibition": "3.83% (inactive)"}, {"smiles": "CC(=O)CCCCn1c(=O)c2c(ncn2C)n(C)c1=O", "inhibition": "4.72% (inactive)"}, {"smiles": "CS(=O)c1ccccc1O", "note": "(stereo not given)", "inhibition": "38.1% (inactive)"}, {"smiles": "COc1cccc(OCc2nnc(-c3cccs3)o2)c1", "inhibition": "61% (active)"}, {"smiles": "CCOC(=O)C(=O)N1CCN(c2ccccc2OC)CC1", "inhibition": "14.2% (inactive)"}, {"smiles": "COc1ccc(CCN2C(=O)CSC2c2ccc(OC)c(OC)c2)cc1OC", "note": "(stereo not given)", "inhibition": "8.66% (inactive)"}, {"smiles": "CCCCCCCC(=O)OCC(O)CO", "note": "(stereo not given)", "inhibition": "-8.36% (inactive)"}, {"smiles": "CN1CCN(C2=Nc3ccccc3Oc3ccc(Cl)cc32)CC1", "inhibition": "-13.5% (inactive)"}, {"smiles": "Cc1ccc(CN2CCN(CCCc3ccccc3)CC2CCO)cc1", "note": "(stereo not given)", "inhibition": "30.3% (inactive)"}]}]}
